Results as given in the antibiotic and cytotoxicity screens of Wong et al. (2023).
The whole screen tested about 39,000 compounds, of which about 3,300 (8.5%) were called active. The entries come from a sample that favours actives as a whole.

These compounds were tested on HepG2 (assay: cytotoxicity call (relative viability < 0.9)). Details: 10 µM.

Structure (SMILES) | cytotoxicity call
COCC#Cc1cnc2c(c1)C(=O)N([C@@H](C)CO)C[C@@H](C)[C@H](CN(C)C(=O)CCN1CCCCC1)O2 | inactive
COc1ccc(C(=O)Nc2cccc(CN3C(=O)[C@]4(O[C@H](CC(=O)N(CCO)Cc5ccccc5)[C@@H]([Si](C)(C)c5ccc(OC)cc5)[C@@H]4C)c4ccccc43)c2)cc1 | active
O=C(C[C@@H]1C=C[C@@H](NC(=O)c2cnccn2)[C@H](CO)O1)NCc1ccccc1F | inactive
C[C@@H]1CCCCO[C@@H](CN(C)S(=O)(=O)c2ccc(Cl)cc2)[C@H](C)CN([C@@H](C)CO)C(=O)c2cc(NC(=O)Nc3ccc4c(c3)OCO4)ccc2O1 | inactive
Cc1cc(-c2ccccc2)oc2cc3ccccc3c1-2 | inactive
CC(=O)c1ccc2c(c1)N(CCCN1CCN(CCO)CC1)c1ccccc1S2.O=C(O)C=CC(=O)O | inactive
CCO[C@@H]1OC(C(=O)N2CCN(Cc3ccccc3)CC2)=C[C@H](c2ccc(C(F)(F)F)cc2)[C@H]1CCCOC(=O)NCCCCCC(=O)NO | inactive
C[C@@H]1CN([C@H](C)CO)C(=O)c2cc(NS(=O)(=O)c3ccc(Cl)cc3)ccc2O[C@@H]1CN(C)Cc1ccc(Oc2ccccc2)cc1 | active
CNC[C@@H]1Oc2cc(C#CCN(C)C)ccc2S(=O)(=O)N([C@H](C)CO)C[C@@H]1C | inactive
COCC#Cc1ccc2c(c1)O[C@H](CN(C)S(=O)(=O)c1ccc(C)cc1)[C@@H](C)CN([C@@H](C)CO)S2(=O)=O | inactive
C[C@H]1CCCCO[C@H](CN(C)CC2CC2)[C@@H](C)CN([C@@H](C)CO)C(=O)c2cc(NC(=O)Nc3ccccc3)ccc2O1 | inactive
C[C@@H]1CN([C@H](C)CO)C(=O)c2c(c3ccccc3n2C)-c2ccccc2CO[C@@H]1CN(C)C(=O)Nc1ccc(-c2ccccc2)cc1 | inactive
C[C@@H]1CCCCO[C@H](CN(C)Cc2ccncc2)[C@H](C)CN([C@@H](C)CO)C(=O)c2cc(NC(=O)Nc3cccc4ccccc34)ccc2O1 | active
C[C@@H]1CN([C@@H](C)CO)C(=O)Cc2cc(NC(=O)Nc3ccc4c(c3)OCO4)ccc2O[C@@H]1CN(C)Cc1ccc(Cl)c(Cl)c1 | inactive
C[C@H]1CN([C@@H](C)CO)C(=O)Cc2cc(NC(=O)CCN3CCOCC3)ccc2O[C@H]1CN(C)S(=O)(=O)c1ccc(Cl)cc1 | inactive
C[C@@H]1CCCCO[C@H](CN(C)Cc2ccc3c(c2)OCO3)[C@H](C)CN([C@@H](C)CO)C(=O)c2cc(NC(=O)NC3CCCCC3)ccc2O1 | active
COc1ccc(NC(=O)N(C)C[C@@H]2Oc3ncc(Br)cc3C(=O)N([C@H](C)CO)C[C@@H]2C)cc1 | inactive
O=C(CCCCCC(=O)Nc1ccccc1O)N/N=C/[C@H](O)[C@@H](O)[C@@H](O)[C@H](O)C(=O)O | inactive
CC(C)CC(=O)N[C@H](C(=O)N[C@H](C(=O)N[C@@H](CC(C)C)[C@@H](O)CC(=O)N[C@@H](C)C(=O)N[C@@H](CC(C)C)[C@@H](O)CC(=O)O)C(C)C)C(C)C | inactive
C[C@H](CO)N1C[C@H](C)[C@H](CN(C)S(=O)(=O)c2ccc(Cl)cc2)Oc2ccc(NC(=O)Nc3ccc(C(F)(F)F)cc3)cc2C1=O | active
C[C@@H]1CN([C@@H](C)CO)C(=O)Cc2cc(NC(=O)c3ccncc3)ccc2O[C@@H]1CN(C)Cc1ccncc1 | inactive
C[C@@H]1CCCCO[C@H](CN(C)S(=O)(=O)c2ccc(F)cc2)[C@H](C)CN([C@@H](C)CO)C(=O)c2cc(NC(=O)c3ccccc3)ccc2O1 | inactive

Structure (SMILES) | cytotoxicity call
COCCc1ccc(OCC(O)CNC(C)C)cc1.O=C(O)C(O)C(O)C(=O)O (stereo not drawn) | inactive
CN(C)c1nc2ncnc(N)c2[nH]1 | inactive
O=C1c2cccc(O)c2C(=O)c2c(O)cccc21 | active
C[C@H]1CN([C@@H](C)CO)C(=O)Cc2cc(NC(=O)Cc3cn(C)c4ccccc34)ccc2O[C@@H]1CN(C)S(C)(=O)=O | inactive
C[C@H](CO)N1C[C@H](C)[C@@H](CN(C)S(=O)(=O)c2ccccc2)OCCCC[C@H](C)Oc2ccc(NC(=O)Nc3ccc(C(F)(F)F)cc3)cc2C1=O | inactive
C[C@H]1O[C@@H](OC[C@H]2O[C@@H](Oc3c(-c4ccc(O)c(O)c4)oc4cc(O)cc(O)c4c3=O)[C@@H](O)[C@@H](O)[C@@H]2O)[C@@H](O)[C@@H](O)[C@@H]1O | inactive
C[C@@H]1CN([C@@H](C)CO)C(=O)c2cccc(NC(=O)c3nc4ccccc4s3)c2O[C@@H]1CN(C)CC1CCCCC1 | active
COc1ccc(S(=O)(=O)Nc2ccc3c(c2)C(=O)N([C@@H](C)CO)C[C@@H](C)[C@H](CN(C)C(=O)c2ccccc2)OCCCC[C@@H](C)O3)cc1 | inactive
Cc1ccc(S(=O)(=O)N(C)C[C@H]2OCCCC[C@@H](C)Oc3ccc(NC(=O)NC4CCCCC4)cc3C(=O)N([C@H](C)CO)C[C@@H]2C)cc1 | inactive
Cc1ccc(S(=O)(=O)Nc2ccc3c(c2)C(=O)N([C@H](C)CO)C[C@H](C)[C@H](CN(C)C(=O)Nc2c(C)noc2C)OCCCC[C@@H](C)O3)cc1 | inactive
COc1ccc(S(=O)(=O)N(C)C[C@@H]2Oc3c(NC(=O)c4cc(C)nn4C)cccc3C(=O)N([C@H](C)CO)C[C@H]2C)cc1 | inactive
C[C@H](CO)N1C[C@H](C)[C@H](CN(C)Cc2ccc(-c3ccccc3)cc2)Oc2ccc(NC(=O)Nc3cccc4ccccc34)cc2C1=O | active
C=CCC[C@@H](Cc1ccc(F)cc1)C(=O)OC[C@@H]1CCCN1C(=O)[C@H](CC=C)CC(=O)N(CCO)Cc1ccccc1 | inactive
C[C@H](CO)N1C[C@H](C)[C@H](CN(C)Cc2ccc(-c3ccccc3)cc2)Oc2ccc(NC(=O)Cc3ccccc3)cc2C1=O | active
C[C@H]1CN([C@@H](C)CO)C(=O)c2cccc(NC(=O)Nc3cccc4ccccc34)c2O[C@@H]1CN(C)C(=O)Nc1ccc(C(F)(F)F)cc1 | active
O=C(Nc1cc(Cl)cc(Cl)c1O)c1c(O)c(Cl)cc(Cl)c1Cl | inactive
Cc1ccc(C(=O)CCNc2ccc3c(c2)oc2ccccc23)o1 | inactive
C[C@@H]1CCCCO[C@H](CN(C)S(C)(=O)=O)[C@H](C)CN([C@@H](C)CO)C(=O)c2cc(NS(C)(=O)=O)ccc2O1 | inactive
C[C@H](CO)N1C[C@H](C)[C@@H](CN(C)C(=O)c2cnccn2)Oc2ncc(C#Cc3ccccn3)cc2C1=O | inactive
CCOC(=O)C1=C(C)NC(C)=C(C(=O)OC)C1c1cccc(Cl)c1Cl (stereo not drawn) | inactive
COc1ccccc1CNC(=O)C[C@H]1C[C@@H]2c3cc(NS(=O)(=O)c4ccc(F)cc4)ccc3O[C@@H]2[C@H](CO)O1 | inactive
